Screen size: about 69,000 compounds; about 8,600 (12%) showed an effect of 50% or more. The sample as a whole holds a higher share of strong results than the screen did.

The assay concerns Plasmodium berghei. The experiment in a line: Screen against P. berghei liver stage (PbLuc), transformed with Luciferase, at 10uM. It is filed as functional, HepG2. Conditions: tested at 10 uM.
As for `Cc1cc(-c2nc(-c3c(C)ncc4c3CCNC4)no2)nc(C)n1`, the INHIBITION was determined as 33.7%.
Then `O=C(Cc1ccccn1)N1CCC2(CC1)CC(Oc1ccccn1)CO2` (stereo unspecified), with 14.2%.
For `COc1c(CNCc2ccc(S(C)(=O)=O)cc2)c(C)nn1C` the value was -31.8%.
For `c1ccc2oc(CN3CCCC(Cn4cncn4)C3)nc2c1` (stereo unspecified) the value was 16.34%; for `c1cc(-c2cnc(NC3CC3)nc2[C@H]2CCCO2)ccn1`, -12.3%; for `Cn1cc(CN2CCOCC3(C2)CN(c2ccccc2)C(=O)CO3)cn1` (stereo unspecified), 17.1%.
With `Cn1cc(CN(Cc2cccc(-n3cccn3)c2)C2CC2)cn1`, the INHIBITION is listed as 49%.
For `Cc1ccsc1C(O)CNC(=O)Cc1ccc(S(=O)(=O)C(C)C)cc1` (stereo unspecified), the INHIBITION is 25.3%.
Then `Cc1cc(N2CCC(CC(N)=O)CC2)nc(-c2ccncc2)n1`, with 16.1%; and `CCc1csc(CNc2cc(C)nc(-c3cccnc3)n2)n1`, with 56.05%; and `CCO[C@@H]1CC[C@H]2[C@H]1OCCN2CCOCc1ccccc1`, with 41.2%.
Then `Cc1csc(CCNCc2cnc3c(c2)c(C)nn3C)n1`, with -14.8%; and `O=C(COCc1ccccc1Cl)N1CCN(c2ncccn2)CC1`, with -133%.
For `CC1=N[C@@]2(CC[C@@H]3CN(Cc4ccccc4C)C[C@@H]32)C(=O)N1CC1CC1` the value was 28.4%; for `COCCN1CCCC(Cc2ccc(N3CCOCC3)nn2)C1` (stereo unspecified), -0.902%.
For the molecule `CCn1cc2c(n1)C(COC)CN(c1ccc(C)nn1)C2` (stereo unspecified), the INHIBITION was 36.2%.
Then `O=C(NCC(c1ccc(F)cc1)N1CCOCC1)Nc1cn[nH]c1` (stereo unspecified), with -57.4%; and `Cc1nn(C)c(Cl)c1C1CCCN1CC(=O)NC1CCCC1` (stereo unspecified), with 53%.
Then `Cc1ccc(OCc2occc2C(=O)N2CCCCC(N)C2)cc1` (stereo unspecified), with 11.8%.
For `O=C(CCOc1ccccc1)N1CCCC(n2cncn2)C1` (stereo unspecified) the value was -13.255%; for `Cc1ncccc1NC(=O)[C@H]1C[C@@H]2CCN(Cc3ccsc3)C[C@H]2O1`, 75.4%.
Regarding `c1cn(-c2nccnc2C2CCCN(C3CCOCC3)C2)cn1` (stereo unspecified), the INHIBITION is given as 18.805%.
Then `Cc1csc(Nc2cc(C3CN(C(C)C)C3)nc(C)n2)n1`, with 37.8%; and `COc1cc(OC)c(C2Nc3cc(Cl)ccc3C3=NCCN32)cc1OC` (stereo unspecified), with 73.9%; and `C[C@@H](N)C(=O)N1CC2(CCNCC2)c2cc(Cl)ccc21`, with 33.4%.
For `COc1cccc2ccn(CCC(=O)N3CCCC(C(=O)O)C3)c12` (stereo unspecified) the value was -19.7%.
For `Cc1ncsc1-c1nnc(C2CCN(Cc3ccccc3F)CC2)o1` the value was 59%; for `COc1ccc(NC(=O)N(CC2CCOC2)C2CC2)cn1` (stereo unspecified), 12.85%.
In the case of `CN(C)C(=O)COC[C@@]12CCC[C@@H]1CN(C1CCC1)C2`, the INHIBITION was 12.7%.
Then `OC(COCc1ccco1)CSc1nnc2ccccn12` (stereo unspecified), with 14.8%.
Then `COCCN1CCCC1c1nccnc1Nc1ncc(C)s1` (stereo unspecified), with 8.53%.
For `COc1ccc(OCc2sc(C3(O)CCCNCC3)nc2C)cc1` (stereo unspecified) the value was 31.3%; for `Cc1nc(C2CCCCN2C(=O)c2ccccc2)ncc1C(=O)N(C)C` (stereo unspecified), 28.4%.
Consider `N#Cc1ccc(NC2CCN(c3ncccn3)CC2)cc1C(F)(F)F`, for which the INHIBITION was determined as 68.2%.
As for `Cc1cc(NC(=O)CN2CCCC2c2noc(C)n2)n(C)n1` (stereo unspecified), the INHIBITION was determined as -25.8%.
In the case of `CC(C)(C)C1SCC(=O)Nc2c1c(O)nn2C1CCCCC1` (stereo unspecified), the INHIBITION was determined as 37.4%.
Then `CN(C(=O)c1ccc2c(c1)nc(N1CC[C@H](O)C1)n2C)C1CCSCC1`, with -1.04%; and `CCc1ccc(C(=O)NC(C)c2ccc(S(C)(=O)=O)c(F)c2)o1` (stereo unspecified), with 6.33%; and `O=C(Nc1cnccn1)[C@H]1COC[C@H]2CN(C3CCCC3)C[C@H]21`, with -14.6%.
Then `Cc1ccc(-c2cn[nH]c2C2CCCN(c3ccnc(C)n3)C2)cc1` (stereo unspecified), with 65.3%; and `Cc1nnc2n1CCN(C(C)c1nnc(-c3cccs3)o1)C2` (stereo unspecified), with 13.5%; and `CN1[C@H](Cn2cncn2)C[C@@H]2CN(Cc3cccc(C#N)c3)CC[C@@H]21`, with 20.1%.
On to `NC(=O)Cn1cc(NC(=O)N2CCN(c3ccc(F)cc3)CC2)cn1`, for which the INHIBITION is on record as 7.333%.
For the molecule `Cc1cc2n(n1)CC(CNCc1ccc(-n3cccn3)cc1)CN2` (stereo unspecified), the INHIBITION was 6.35%.
As to `COCCC1(C(=O)O)CCCN(C(=O)c2cnc3c(c2)CCCC3)C1` (stereo unspecified), the INHIBITION was 47.1%.
For `O=C(c1ccoc1)N1C[C@@H]2[C@@H](C1)OCC(=O)N2Cc1cccnc1` the value was 16.8%.
Take `Cc1cccc(C2(CNC(=O)CCN3C(=O)CCC3=O)CCCC2)c1`: the INHIBITION is given as 36.4%.
Turning to `Cc1occc1C(=O)NCC1OCCc2cn(C)nc21` (stereo unspecified), the INHIBITION turned out to be -14.2%.
In the case of `CC(C)CCN1CCC2(CCCN(c3nncs3)C2)C1` (stereo unspecified), the INHIBITION is 4.1%.
As for `CCS(=O)(=O)CCSc1cccc(C#N)c1`, the INHIBITION was 7.43%.
For `Cn1c(CN2CCCC(N3CCNC3=O)C2)cc(=O)n(C)c1=O` (stereo unspecified) the value was 31.4%.
For `Clc1ccccc1CN1CCCC(c2nnc(-c3cnccn3)o2)C1` (stereo unspecified) the value was 2.71%; for `CC(CNC(=O)N1CCSCC1)Cc1cccs1` (stereo unspecified), -18.2%.
Then `CNC(=O)c1cn[nH]c1C1(C)CCCN(Cc2nccn2C(C)C)C1` (stereo unspecified), with 46%; and `CN1[C@H](CN2CCCC2)C[C@@H]2CN(C(=O)c3ccsc3)CC[C@@H]21`, with 28.4%; and `Cc1nnc(N2CCOC(C)(C(=O)N(C)C)C2)c2ccccc12` (stereo unspecified), with -9.51%.
`O=C(O)c1ccc(=O)n(CC(c2ccc(Cl)cc2)N2CCCCCC2)c1` (stereo unspecified): the INHIBITION is 10.8%.
Then `CCn1c(C)cc(C(=O)N2CCC(NC(=O)c3cc(C)no3)CC2)c1C`, with -7.36%; and `O=C(Cc1cccc(F)c1)N1CCCCC1c1ccn2ccnc2n1` (stereo unspecified), with 9.1%; and `Cc1csc(CCNC(=O)N2CCC(C(N)=O)CC2)n1`, with 36.9%.
Then `Cc1cnc(N2C[C@@H]3CN(C4CCOC4)CCC[C@]3(C(=O)O)C2)nc1` (stereo partly specified), with 24.9%.
As to `O=C(CCN1CCN(c2ccc3nncn3n2)CC1)NC1CCCC1`, the INHIBITION is -51.5%.
As for `CC(C)(C(=O)N1CCC(C(N)=O)C1)c1ccccc1F` (stereo unspecified), the INHIBITION turned out to be 52.9%.
Then `CN1N=C(C(=O)N2CCCC(n3ccnc3)C2)CCC1=O` (stereo unspecified), with 21.6%; and `Cc1ccn2c(F)c(C(=O)N3CCC4(CCCN(C)C4=O)C3)nc2c1` (stereo unspecified), with 3.69%.
For the molecule `CCN1CCc2[nH]cnc2C12CCN(Cc1ccc3nsnc3c1)CC2`, the INHIBITION is reported as 23.6%.
In the case of `COc1cccc(-c2c[nH]c(C)n2)c1F`, the INHIBITION turned out to be -114%.
Then `CC(C)(C#N)C(=O)N1CCCC(c2cc(C(F)(F)F)[nH]n2)C1` (stereo unspecified), with 55.5%; and `Cc1ccoc1CNC(C)c1nnc2n1CCCC2` (stereo unspecified), with 34.1%.
With `CC(C)(C)CN(CCC#N)C(=O)c1cccc(CC#N)c1`, the INHIBITION was determined as 80%.
Then `Cc1cc(C)c2nc(C)cc(C(=O)N3CC(O)CO3)c2c1` (stereo unspecified), with 22.6%.
